# Screening data: PubChem, National Center for Advancing Translational Sciences (NCATS)
# GLP-1R inv ag – qHTS of GLP-1 Receptor Inverse Agonists (Inhibition Mode) | Glucagon-like peptide 1 receptor (Homo sapiens), P43220 | HEK293 GLP-1R CRE-luciferase, luminescence, 24 h; GLP-1R form is constitutively active | Potency, µM (top dose mostly 38.3 µM), inactives show top-dose activity change, negative = inhibition, actives largely listed as inhibitors | actives 1.6% (n = 410,000); further: on the % scale 0 is the no-effect control and ±100 the full control effect; nearly all actives have a fitted effect of over 55% in size
#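 Stable HEK293 clone (constitutively active GLP-1R + cAMP-response luciferase); 200 cells/uL plated, 12 h pre-culture, compound 24 hr, 37 deg C/5% CO2; detection reagent 12 min RT; luminescence.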
# GLP1R cytotox – qHTS of GLP-1 Receptor Inverse Agonists: Cytotox Screen | HEK293 cAMP-luciferase reporter cells, luminescence, 24 h | Potency, µM (titrated, usually from 38.3 µM), without a hit: at the top dose activity change, negative = inhibition, most hits filed as inhibitors | actives 0.13% (n = 410,000);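 further: loss of luciferase light is scored as toxicity; on the % scale 0 is the no-effect control and ±100 the full control effect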
#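 MLSMR compounds, 24 hr on cells at 37 deg C/5% CO2; luminescence after luciferase reagent (12 min RT). Inhibition counted as the undesired cytotoxic outcome.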
# mIDH1 inhibitor – qHTS for Inhibitors of mutant isocitrate dehydrogenase 1 (IDH1): qHTS. Potency, µM (series often up to 76.6 µM), inactives show at the highest dose activity change, negative = inhibition, actives largely listed as inhibitors. IDH1-R132H enzyme, NADPH consumption, diaphorase/resazurin fluorescence. actives 0.093% (n = 390,000). Isocitrate dehydrogenase [NADP] cytoplasmic (Homo sapiens), O75874; further: on the % scale 0 is the no-effect control and ±100 the full control effect; nearly all actives have a fitted effect of over 65% in size
#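 IDH1-R132H (0.5 ug/mL) preincubated 30 min with compound, then NADPH (0.016 mM) and alpha-KG (2 mM) added; 80 min at RT, pH 7.5. Remaining NADPH coupled via diaphorase/resazurin to fluorescence (540/590 nm); concentration-response curves normalized to no-enzyme control.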
# GLP1R ag – qHTS of GLP-1 Receptor Agonists | HEK293 GLP-1R CRE-luciferase, luminescence, 4-6 h; cells express a hypersensitive GLP-1R form | actives 0.007% (n = 380,000) | Potency, µM (top dose mostly 45.6 µM), for the others: at the highest dose activation, actives largely listed as activators | Glucagon-like peptide 1 receptor (Homo sapiens), P43220; further: % of control where 0% means no effect
# TrxR1 inh – qHTS Assay for Inhibitors of Mammalian Selenoprotein Thioredoxin Reductase 1 (TrxR1): qHTS | Thioredoxin reductase 1, cytoplasmic (Rattus norvegicus), O89049 | recombinant rTrxR1, NADPH fluorescence consumption, selenite substrate | Potency, µM (doses to about 114 µM), for inactives: at the top dose activity change, negative = inhibition, most hits filed as inhibitors | actives 1% (n = 390,000) | AID 588453, 2011; further: on the % scale 0 is the no-effect control and ±100 the full control effect; nearly all actives have a fitted effect of over 65% in size
# Target sequence (O89049 whole entry, looked up): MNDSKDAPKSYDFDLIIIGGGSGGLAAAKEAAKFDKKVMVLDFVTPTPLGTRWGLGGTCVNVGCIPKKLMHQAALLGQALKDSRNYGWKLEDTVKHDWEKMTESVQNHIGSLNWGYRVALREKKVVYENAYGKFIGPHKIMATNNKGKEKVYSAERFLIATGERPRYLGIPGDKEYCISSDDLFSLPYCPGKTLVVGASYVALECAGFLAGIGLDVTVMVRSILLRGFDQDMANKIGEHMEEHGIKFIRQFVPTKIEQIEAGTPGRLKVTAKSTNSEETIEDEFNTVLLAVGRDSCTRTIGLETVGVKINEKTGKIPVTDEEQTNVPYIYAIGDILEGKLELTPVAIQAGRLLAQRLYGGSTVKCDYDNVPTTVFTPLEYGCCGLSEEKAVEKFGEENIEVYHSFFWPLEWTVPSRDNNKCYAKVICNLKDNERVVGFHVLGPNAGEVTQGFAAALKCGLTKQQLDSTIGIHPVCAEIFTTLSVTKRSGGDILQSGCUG
#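 Rat TrxR1 (90 nM in the dispensed reagent) was pre-reduced with 400 uM NADPH for 5 min at room temperature, then incubated with compound for 15 min. After 400 uM selenite was added, NADPH fluorescence (Ex 340/Em 450 nm) was followed for 8 min.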
# TrxR1 substrate – qHTS Assay for Substrates of Mammalian Selenoprotein Thioredoxin Reductase 1 (TrxR1): qHTS. AID 588456, 2011. Potency, µM (titrated, usually from 114 µM), inactives show at the highest dose activity change, negative = substrate turnover. actives 0.01% (n = 390,000). purified TrxR1 substrate turnover, NADPH consumption readout; further: on the % scale 0 is the no-effect control and ±100 the full control effect; nearly all actives have a fitted effect of over 50% in size
#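 Rat TrxR1, dispensed at 90 nM, was prereduced with 400 uM NADPH (final) for 5 min at ~22 deg C, then incubated with compound 15 min before 400 uM selenite. A first-read NADPH fluorescence drop versus no-compound background flagged substrates.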
# * = called active by the depositor; ? = inconclusive; / = no result shown; [ ] = another dose, or the depositor's remark. Sampled rows, rich in hits. Any-hit rate of the full collection: about 2.7%. The call rests on the fitted dose curve; in most records, active means well fitted curve in the direction sought with a large enough effect; inconclusive means small, poorly fitted or top-dose-only effect, or another doubt; inactive means no such curve, though single readings can be large; an effect the other way counts as inactive or inconclusive. Potency means the concentration at half of the fitted maximal effect.
SMILES,GLP-1R inv ag,GLP1R cytotox,mIDH1 inhibitor,GLP1R ag,TrxR1 inh,TrxR1 substrate
CCOC(=O)C(=O)N/N=C/c1ccc(F)cc1,5%,-2%,7%,1%,26%[57.1 µM],4%[57.1 µM]
CCOc1ccc(NC(=S)NC(=O)C2CCCC2)cc1,10µM*,0%,-3%,12%,?,1%
COc1ccc(CN2C[C@H](Cc3ccccc3)[C@@H](CC(=O)Nc3ccccc3)C2=O)cc1,8.9µM*,-4%,3%,14%,10%[57.1 µM],-4%
Cc1ccc(CNC(=O)c2oc3ccc(S(=O)(=O)N4CCC(C)CC4)cc3c2C)cc1,?,3%,-10%,/,13%,5%[2.29 µM]
Cc1cccc(Cn2c(-c3cccc(Br)c3)nc3ccccc32)c1,10µM*,8%,-4%,/,6%[57.1 µM],-4%[57.1 µM]
CCN1CCOC(=O)C1CC(=O)Nc1ccc(C(C)=O)cc1 (stereo unspecified),6%,5%,-3%,2%,?,3%
COc1ccc(NC(=O)c2cc(S(=O)(=O)NCCC3=CCCCC3)ccc2F)cc1,?,-14%,0%,/,14%[57.1 µM],-1%[57.1 µM]
Cc1cc(OCCN2CCC(Cc3ccccc3)CC2)ccc1[N+](=O)[O-],11µM*,?,7%,-5%,11%,-2%
CC(C)(C)OC(=O)N(CCc1ccccc1)Cc1ccccc1OCc1cccc(NC(=O)C2CCC2)c1,8.9µM*,-5%,1%[38.3 µM],1%,32%,5%
CCCNC(=O)c1ccc2nc(-c3ccccc3)c(-c3ccccc3)nc2c1,3.5µM*,-12%,1%,-5%,?,9%[11.4 µM]
O=C(NC(=C(Cl)Cl)S(=O)(=O)c1ccc(Cl)cc1)c1ccccc1,?,-26%,-1%,0%,45µM*,-14%
Cc1cc(C)cc(OCC(=O)N(Cc2cccs2)c2ccc(Cl)cc2)c1,10µM*,-7%,0%,/,40%,7%
Cn1c(=O)c(=O)n(C)c2cc(S(=O)(=O)Nc3ccc(Cl)c(C(F)(F)F)c3)ccc21,13%,7%,-11%,/,11%,-5%
Oc1c(Br)cc(Br)cc1-c1nc2ccccc2s1,14%,0%,-6%,/,?,7%
CCOc1ccc(OCc2cccc(C(=O)Nc3ccc(CN4CCCCC4)cc3)c2)cc1,4.5µM*,?,-2%,-16%,0%,-9%
O=C(CN1CCN(C(c2ccccc2)c2ccccc2)CC1)NCc1ccccc1,?,0%,-6%,8%,14%,3%
CCCCCCCCN1C(=O)[C@H](CC(=O)NCc2ccccc2)C[C@@]2(C(=O)OCC)CCCC=C12,?,-18%,/,-4%,/,/
CCc1ccc(-c2nc3cc(NC(=O)c4ccc(F)cc4)ccc3o2)cc1,14%,-1%,0%,/,7%,4%
CCOc1cc(C(Nc2cc(C)ccn2)c2ccc3cccnc3c2O)ccc1OC (stereo unspecified),?,-21%,0%,/,1.3µM*,-7%
CC(=O)C1=C(c2ccc(Cl)c(Cl)c2)N(C(C)=O)n2c(nnc2-c2ccccc2)S1,13%,-3%,10%,/,9%[57.1 µM],4%[57.1 µM]
COc1cccc(NC(=O)CN(C)C(=O)C(Sc2ccccc2)c2ccccc2)c1 (stereo unspecified),11µM*,-10%,9%,5%,-2%[57.1 µM],-2%[57.1 µM]
Cc1cccc(N2CCN(S(=O)(=O)c3cc(-c4cc(C)no4)ccc3C)CC2C)c1 (stereo unspecified),4µM*,-12%,0%,-3%,49%,13%
CSc1ccc(CCNC(=O)Cn2ncn3c(cc4ccccc43)c2=O)cc1,1%,6%,-4%,/,29%,11%
CCN(CC)C(=O)c1ccc2nc3ccccc3nc2c1,0%,3%,2%,4%,-8%,-11%
CC(NC(=O)/C=C/c1ccco1)c1nc2ccccc2n1Cc1cccc(Cl)c1 (stereo unspecified),-24%,18%,-5%,-1%,14µM*,-3%
SMILES,GLP-1R inv ag,GLP1R cytotox,mIDH1 inhibitor,GLP1R ag,TrxR1 inh,TrxR1 substrate
OC(c1ccc2ccccc2c1)c1ncc(-c2ccc(C(F)(F)F)cc2)[nH]1 (stereo unspecified),10µM*,-22%,/,-2%,/,/
CC(C)(C)c1nc(S(=O)(=O)c2ccc(Cl)cc2)c(N2CCOCC2)o1,0%,11%,4%,-4%,?,2%[57.1 µM]
O=C(/C=C/c1ccc(OCc2cccc(Cl)c2)cc1)N1CCOCC1,6.3µM*,-12%,6%,3%,6%,-3%
Cc1ccc(NC(=O)N2CCCCCC2)cc1C,-5%,-15%,-13%,8%,-8%,-5%
CS(=O)(=O)c1oc(-c2ccc(F)cc2)nc1S(=O)(=O)c1ccc(Cl)cc1,2%,-2%,-11%,/,0.5µM*,11%
COc1ccc(C2=CC(=O)C[C@H](c3ccc(Cl)cc3)C2)cc1,?,11%,-1%[38.3 µM],-1%,7%,-4%
CC(N)(Cc1ccc(O)c(O)c1)C(=O)O (stereo unspecified),/,/,/,/,?,14%[57.1 µM]
Cc1cccc(Cn2cnc3c(cnn3C(C)(C)C)c2=O)c1,/,/,/,/,1%,-9%
CCCOc1ccc(/C=N/Nc2cccc([N+](=O)[O-])c2)c(O)c1,4.5µM*,?,3%,3%,9%,0%[57.1 µM]
CCOc1ccc(NC(=O)C2C3CC/C=C\CCC32)cc1 (stereo unspecified),-27%,-6%,5%,5%,15%[57.1 µM],2%
CCOc1ccc(C2C(C(=O)c3ccco3)=C(O)C(=O)N2CCN2CCOCC2)cc1OCC (stereo unspecified),3%,-7%,5%,1%,?,-7%
COc1ccc(Cl)cc1NC(=O)CN(C)CC(=O)Nc1ccc(C)cc1Br,7.9µM*,-11%,5%,21%,20%[57.1 µM],10%[57.1 µM]
CCOc1ccc(C(C)NC(=S)NC2CCCCC2)cc1 (stereo unspecified),?,11µM*,8%,-5%,9%,-7%
CNc1nc(NCc2ccco2)c2ccccc2n1,/,/,/,/,-18%,4%
CN(C)CCOCCOc1ccc(Cl)cc1C(C)(C)C,5.6µM*,?,13%,0%,18%[57.1 µM],0%[57.1 µM]
CC(C)(C)c1ccc(OCCNCc2ccccc2)cc1,?,?,7%,20%,-1%[57.1 µM],7%
